# Measured values published in the supplement of paper PMC10849652.
# About 7,900 targets were measured; listed, in parts, are those with a hit and a random draw of the rest. About 0.6% of all pairs of compound and target were hits. A number with no mark means an inactive call.
# Experiments:
# Assay in all cases: log2 fold change, soluble protein after heating vs DMSO (PISA); higher = thermal stabilisation; K562 cells, 10 uM, 30 min; active = over 0.2 and 3.5 SD of the protein, either way, in both replicates (recomputed)
# [1] = compound: CS(=O)(=O)c1ccc(-c2cnc(N)c(C(=O)Nc3ccccc3)n2)cc1
# How it was run: (§1)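 K562 cells at 2×10^6 cells/mL were treated with 10 μM compound for 30 min. Aliquots were heated for 3 min across 48°C-58°C, pooled, and extracted in PBS with 0.5% NP-40 at 4°C; soluble protein was the supernatant after 21,000xg for 90 min. Soluble protein was quantified by TMTpro 16plex LC-MS/MS with channel sums equalised, and reported as log2 fold change in thermal stability against DMSO controls, with values from duplicates.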
# [2] = compound: C[C@@H](Oc1cc(-c2cnn(C3CCNCC3)c2)cnc1N)c1c(Cl)ccc(F)c1Cl [crizotinib]
# How it was run: as §1
# [3] = compound: C[C@@H]1COCCN1C2=NC(=NC(=C2)C3(CC3)S(=O)(=O)C)C4=C5C=CNC5=CC=C4
# How it was run: as §1
# [4] = compound: C[C@H](C1=CC=C(C=C1)C(=O)NC2=C3C=CNC3=NC=C2)N
# How it was run: as §1
# [5] = compound: C[C@H](Nc1ncnc2nc[nH]c12)c1cc2cccc(Cl)c2c(=O)n1-c1ccccc1 [duvelisib]
# How it was run: as §1
# [6] = compound: Cc1cc(Nc2cc(CN3CCOCC3)c3nc(C)c(Cc4ccc(Cl)cc4F)n3n2)n[nH]1 [gandotinib]
# How it was run: as §1
# [7] = compound: Cc1cc(Nc2cc(N3CCN(C)CC3)nc(Sc3ccc(NC(=O)C4CC4)cc3)n2)n[nH]1 [tozasertib]
# How it was run: as §1
# [8] = compound: Cc1cc(SCc2sc(-c3ccc(C(F)(F)F)cc3)nc2C)ccc1OCC(=O)O
# How it was run: as §1
# [9] = compound: Cc1ccc(-n2nc(C(C)(C)C)cc2NC(=O)Nc2ccc(OCCN3CCOCC3)c3ccccc23)cc1 [doramapimod]
# How it was run: as §1
# [10] = compound: Cc1ccc(C(=O)N(CCCN)[C@@H](c2nc3cc(Cl)ccc3c(=O)n2Cc2ccccc2)C(C)C)cc1 [ispinesib]
# How it was run: as §1
# [11] = compound: Cc1ccc(NC(=O)c2ccc(CN3CC[C@H](N(C)C)C3)c(C(F)(F)F)c2)cc1Nc1nccc(-c2cncnc2)n1 [bafetinib]
# How it was run: as §1
# [12] = compound: Cc1cccc(CC(=O)N2CCc3c2ccc(-c2cn(C)c4ncnc(N)c24)c3F)n1
# How it was run: as §1
# [13] = compound: Cc1cn(-c2cc(NC(=O)c3ccc(C)c(Nc4nccc(-c5cccnc5)n4)c3)cc(C(F)(F)F)c2)cn1 [nilotinib]
# How it was run: as §1
# [14] = compound: Cc1nc(Nc2n[nH]c3c2CN(C(=O)N[C@H](CN(C)C)c2ccccc2)C3(C)C)c2sccc2n1
# How it was run: as §1
# [15] = compound: Cc1nc(Nc2ncc(C(=O)Nc3c(C)cccc3Cl)s2)cc(N2CCN(CCO)CC2)n1 [dasatinib]
# How it was run: as §1
# [16] = compound: Cc1ncc(-c2ccnc(Nc3ccc(S(C)(=O)=O)cc3)n2)n1C(C)C
# How it was run: as §1
# [17] = compound: Cn1cc(-c2ccc3c(c2)CCN3C(=O)Cc2cccc(C(F)(F)F)c2)c2c(N)ncnc21
# How it was run: as §1
# [18] = compound: Cn1cc(-c2ccc3nnc(C(F)(F)c4ccc5ncccc5c4)n3n2)cn1
# How it was run: as §1
# [19] = compound: Cn1cncc1[C@@](N)(c1ccc(Cl)cc1)c1ccc2c(c1)c(-c1cccc(Cl)c1)cc(=O)n2C [tipifarnib]
# How it was run: as §1
# [20] = compound: FC(F)(F)c1ccc(/C=C/c2nc(COc3ccc(CCCCn4ccnn4)cc3)co2)cc1 [mubritinib]
# How it was run: as §1
# Sequence of UniProt P26368 (P26368 whole entry, looked up): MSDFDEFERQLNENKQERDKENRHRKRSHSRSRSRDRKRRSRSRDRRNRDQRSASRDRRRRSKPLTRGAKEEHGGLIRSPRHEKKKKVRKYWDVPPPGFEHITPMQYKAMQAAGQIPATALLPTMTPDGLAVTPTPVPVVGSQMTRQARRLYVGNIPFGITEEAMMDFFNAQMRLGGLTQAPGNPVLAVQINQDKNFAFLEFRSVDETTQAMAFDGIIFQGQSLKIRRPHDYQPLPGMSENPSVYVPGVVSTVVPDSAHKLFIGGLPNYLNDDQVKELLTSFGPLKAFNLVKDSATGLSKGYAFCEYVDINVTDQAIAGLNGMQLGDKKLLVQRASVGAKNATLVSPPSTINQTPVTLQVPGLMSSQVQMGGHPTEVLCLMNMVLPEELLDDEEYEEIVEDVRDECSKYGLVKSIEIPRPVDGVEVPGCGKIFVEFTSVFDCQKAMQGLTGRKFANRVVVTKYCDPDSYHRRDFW
# Sequence of UniProt O14787 (O14787 whole entry, looked up): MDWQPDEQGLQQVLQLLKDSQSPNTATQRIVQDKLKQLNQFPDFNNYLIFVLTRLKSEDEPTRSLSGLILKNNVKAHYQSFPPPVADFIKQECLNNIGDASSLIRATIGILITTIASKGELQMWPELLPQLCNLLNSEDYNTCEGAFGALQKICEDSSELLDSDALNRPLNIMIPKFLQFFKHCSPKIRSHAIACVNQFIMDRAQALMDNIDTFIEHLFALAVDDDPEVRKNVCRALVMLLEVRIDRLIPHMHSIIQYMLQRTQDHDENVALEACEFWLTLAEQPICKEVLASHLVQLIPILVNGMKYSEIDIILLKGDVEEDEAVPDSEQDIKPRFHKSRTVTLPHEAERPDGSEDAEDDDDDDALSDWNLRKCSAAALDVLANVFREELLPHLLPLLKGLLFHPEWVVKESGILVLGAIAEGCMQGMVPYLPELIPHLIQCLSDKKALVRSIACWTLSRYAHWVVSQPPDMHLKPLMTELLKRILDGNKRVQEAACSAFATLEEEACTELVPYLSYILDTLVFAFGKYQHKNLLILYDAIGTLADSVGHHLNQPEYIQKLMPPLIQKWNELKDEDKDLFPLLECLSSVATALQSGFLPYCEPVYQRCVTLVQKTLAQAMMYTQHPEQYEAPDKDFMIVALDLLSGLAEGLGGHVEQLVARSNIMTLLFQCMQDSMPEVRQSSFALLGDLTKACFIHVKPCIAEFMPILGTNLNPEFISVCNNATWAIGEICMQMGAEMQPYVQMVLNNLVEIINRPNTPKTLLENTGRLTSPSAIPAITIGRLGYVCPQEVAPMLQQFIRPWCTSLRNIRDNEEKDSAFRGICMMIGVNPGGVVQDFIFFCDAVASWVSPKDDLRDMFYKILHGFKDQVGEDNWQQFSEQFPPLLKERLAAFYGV
# Sequence of UniProt O60763 (O60763 whole entry, looked up): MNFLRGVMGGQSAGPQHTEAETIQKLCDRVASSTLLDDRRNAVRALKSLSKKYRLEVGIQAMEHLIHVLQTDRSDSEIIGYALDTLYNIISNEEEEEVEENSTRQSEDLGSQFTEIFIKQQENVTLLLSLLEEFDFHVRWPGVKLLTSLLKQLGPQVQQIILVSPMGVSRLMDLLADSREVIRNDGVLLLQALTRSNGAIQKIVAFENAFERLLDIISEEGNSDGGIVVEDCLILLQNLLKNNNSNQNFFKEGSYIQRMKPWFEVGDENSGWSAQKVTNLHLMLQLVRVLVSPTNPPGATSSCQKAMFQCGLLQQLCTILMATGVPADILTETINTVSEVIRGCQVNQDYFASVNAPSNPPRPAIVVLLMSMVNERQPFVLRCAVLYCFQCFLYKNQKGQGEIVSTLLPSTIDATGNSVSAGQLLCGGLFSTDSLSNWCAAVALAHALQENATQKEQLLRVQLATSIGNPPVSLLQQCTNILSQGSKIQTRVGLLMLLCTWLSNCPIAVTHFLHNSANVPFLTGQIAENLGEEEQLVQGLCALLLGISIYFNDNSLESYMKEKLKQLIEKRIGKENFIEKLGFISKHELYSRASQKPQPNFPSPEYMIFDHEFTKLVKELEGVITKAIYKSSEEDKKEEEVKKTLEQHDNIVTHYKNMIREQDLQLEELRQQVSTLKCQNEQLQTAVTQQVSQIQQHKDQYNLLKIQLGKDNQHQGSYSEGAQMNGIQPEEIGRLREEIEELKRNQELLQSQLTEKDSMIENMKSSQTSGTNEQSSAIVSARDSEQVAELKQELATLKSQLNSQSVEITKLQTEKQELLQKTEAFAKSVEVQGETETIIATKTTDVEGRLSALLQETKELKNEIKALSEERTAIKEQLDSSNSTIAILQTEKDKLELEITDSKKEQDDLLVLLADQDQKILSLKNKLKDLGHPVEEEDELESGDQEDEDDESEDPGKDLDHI
# Sequence of UniProt Q9Y385 (Q9Y385 whole entry, looked up): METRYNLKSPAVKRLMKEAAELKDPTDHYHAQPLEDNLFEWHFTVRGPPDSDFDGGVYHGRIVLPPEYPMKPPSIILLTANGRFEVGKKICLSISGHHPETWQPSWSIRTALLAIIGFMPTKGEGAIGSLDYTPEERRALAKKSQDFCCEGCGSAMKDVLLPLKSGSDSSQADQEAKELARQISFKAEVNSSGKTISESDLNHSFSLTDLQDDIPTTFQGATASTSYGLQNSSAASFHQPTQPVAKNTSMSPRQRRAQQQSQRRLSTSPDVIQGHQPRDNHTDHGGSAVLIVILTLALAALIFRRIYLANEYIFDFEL
# Sequence of UniProt Q9BZH6 (Q9BZH6 whole entry, looked up): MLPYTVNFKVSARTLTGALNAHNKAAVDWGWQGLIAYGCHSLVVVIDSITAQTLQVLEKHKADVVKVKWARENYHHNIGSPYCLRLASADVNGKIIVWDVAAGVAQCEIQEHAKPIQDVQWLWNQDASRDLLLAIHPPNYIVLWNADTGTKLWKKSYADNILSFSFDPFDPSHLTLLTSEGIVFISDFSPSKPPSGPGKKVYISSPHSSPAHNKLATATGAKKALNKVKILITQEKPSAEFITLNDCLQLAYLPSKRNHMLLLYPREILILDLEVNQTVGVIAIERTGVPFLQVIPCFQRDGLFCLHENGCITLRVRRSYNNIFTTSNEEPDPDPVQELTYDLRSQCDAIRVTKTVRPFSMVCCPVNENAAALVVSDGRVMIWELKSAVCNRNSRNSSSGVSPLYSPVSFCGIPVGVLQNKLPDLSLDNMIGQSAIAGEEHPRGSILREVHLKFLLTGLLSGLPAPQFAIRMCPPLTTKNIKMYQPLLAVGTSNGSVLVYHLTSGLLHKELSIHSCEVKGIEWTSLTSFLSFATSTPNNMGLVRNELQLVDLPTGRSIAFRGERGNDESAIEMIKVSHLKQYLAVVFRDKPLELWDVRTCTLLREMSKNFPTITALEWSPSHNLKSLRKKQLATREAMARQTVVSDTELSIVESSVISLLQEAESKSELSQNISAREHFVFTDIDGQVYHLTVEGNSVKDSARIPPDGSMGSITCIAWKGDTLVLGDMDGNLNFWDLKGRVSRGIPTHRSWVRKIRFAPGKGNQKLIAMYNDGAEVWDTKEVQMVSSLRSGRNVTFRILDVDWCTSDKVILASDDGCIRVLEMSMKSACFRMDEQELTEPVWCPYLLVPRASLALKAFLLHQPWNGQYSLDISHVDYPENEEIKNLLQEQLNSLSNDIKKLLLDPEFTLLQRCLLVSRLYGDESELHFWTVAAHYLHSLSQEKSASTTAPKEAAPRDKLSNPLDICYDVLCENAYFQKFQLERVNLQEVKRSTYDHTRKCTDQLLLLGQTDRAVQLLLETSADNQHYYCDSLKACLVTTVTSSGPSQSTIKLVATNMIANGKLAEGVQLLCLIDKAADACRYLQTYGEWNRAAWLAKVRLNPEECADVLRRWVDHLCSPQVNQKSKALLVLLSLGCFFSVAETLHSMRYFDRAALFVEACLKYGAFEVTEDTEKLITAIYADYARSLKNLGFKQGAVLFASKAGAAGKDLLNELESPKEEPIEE
# Sequence of UniProt P0CG48 (P0CG48 whole entry, looked up): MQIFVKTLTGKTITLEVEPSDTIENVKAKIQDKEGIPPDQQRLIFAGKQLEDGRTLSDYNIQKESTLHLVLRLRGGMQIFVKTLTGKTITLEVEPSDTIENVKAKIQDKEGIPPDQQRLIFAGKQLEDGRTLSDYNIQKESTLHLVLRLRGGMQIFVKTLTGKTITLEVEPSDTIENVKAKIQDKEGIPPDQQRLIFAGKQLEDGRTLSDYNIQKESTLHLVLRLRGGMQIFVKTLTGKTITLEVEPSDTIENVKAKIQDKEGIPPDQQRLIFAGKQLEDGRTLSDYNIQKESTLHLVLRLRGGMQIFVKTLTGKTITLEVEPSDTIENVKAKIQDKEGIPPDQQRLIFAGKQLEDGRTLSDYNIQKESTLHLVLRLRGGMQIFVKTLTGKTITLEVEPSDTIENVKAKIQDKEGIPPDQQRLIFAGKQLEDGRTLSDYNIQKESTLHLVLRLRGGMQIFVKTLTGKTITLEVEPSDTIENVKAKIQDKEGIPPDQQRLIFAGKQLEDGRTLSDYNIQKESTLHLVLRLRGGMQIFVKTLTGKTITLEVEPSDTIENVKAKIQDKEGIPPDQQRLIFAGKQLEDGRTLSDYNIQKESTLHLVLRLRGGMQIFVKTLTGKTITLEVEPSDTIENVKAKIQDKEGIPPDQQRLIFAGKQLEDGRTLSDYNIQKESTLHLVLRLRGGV
# Sequence of UniProt O00220 (O00220 whole entry, looked up): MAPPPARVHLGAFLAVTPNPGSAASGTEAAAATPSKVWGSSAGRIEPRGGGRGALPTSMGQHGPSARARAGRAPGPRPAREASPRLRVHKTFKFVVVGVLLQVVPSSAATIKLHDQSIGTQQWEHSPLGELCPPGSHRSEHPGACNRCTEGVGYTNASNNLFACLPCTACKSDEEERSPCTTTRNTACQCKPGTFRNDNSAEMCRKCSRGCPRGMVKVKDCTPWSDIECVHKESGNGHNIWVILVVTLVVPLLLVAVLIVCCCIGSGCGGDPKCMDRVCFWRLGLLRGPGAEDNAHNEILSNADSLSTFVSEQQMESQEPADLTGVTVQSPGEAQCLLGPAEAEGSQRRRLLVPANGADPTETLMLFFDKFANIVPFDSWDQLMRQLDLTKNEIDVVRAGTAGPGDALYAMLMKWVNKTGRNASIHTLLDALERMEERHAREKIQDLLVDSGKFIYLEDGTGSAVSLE
Target,log2 fold change [1],log2 fold change [2],log2 fold change [3],log2 fold change [4],log2 fold change [5],log2 fold change [6],log2 fold change [7],log2 fold change [8],log2 fold change [9],log2 fold change [10],log2 fold change [11],log2 fold change [12],log2 fold change [13],log2 fold change [14],log2 fold change [15],log2 fold change [16],log2 fold change [17],log2 fold change [18],log2 fold change [19],log2 fold change [20]
UBLCP1 (UniProt Q8WVY7),0.063,0.068,-0.007,-0.034,0.03,-0.06,0.045,0.062,-0.061,0.126,0.016,-0.034,-0.101,0.074,-0.063,0.116,-0.052,0.006,-0.072,0.155
UBC (UniProt P0CG48),-0.003,0.208,0.05,0.064,0.075,0.014,0.009,-0.009,0.035,0.091,0.055,-0.156,0.116,0.013,0.02,-0.025,0.003,0.07,-0.051,0.005
TNPO3 (UniProt Q9Y5L0),-0.028,-0.151,0.025,-0.124,-0.008,-0.143,0.087,0.046,-0.046,0.008,-0.057,0.041,-0.052,-0.123,-0.103,-0.028,-0.001,-0.014,-0.121,0.061
TNPO2 (UniProt O14787),0.019,-0.153,0.046,-0.037,0.03,-0.059,0.077,0.048,0.011,-0.14,-0.004,0.129,-0.122,-0.111,-0.173,-0.087,-0.076,-0.011,-0.011,0.043
WDR11 (UniProt Q9BZH6),-0.064,-0.007,0.111,0.059,0.029,-0.291,-0.049,-0.051,0.056,-0.133,0.063,-0.067,-0.229,0.051,0.056,-0.121,-0.018,0.046,0.038,0.051
UBE2J1 (UniProt Q9Y385),0.06,-0.172,0.026,-0.043,0.179,-0.151,0.026,-0.01,-0.26,-0.016,0.108,0.023,-0.076,-0.09,-0.028,-0.189,-0.053,0.003,-0.056,0.132
VPS33B (UniProt Q9H267),0.05,-0.182,-0.022,0.063,-0.004,-0.114,0.012,0.085,-0.01,-0.149,0.01,0.04,-0.056,-0.158,-0.209,0.099,0.017,-0.069,-0.107,0.054
TNFRSF10A (UniProt O00220),-0.008,0.037,0.047,-0.073,0,0.019,-0.024,-0.019,-0.023,-0.075,-0.044,-0.051,0.061,-0.055,-0.015,0.058,-0.082,-0.005,-0.054,-0.05
UGDH (UniProt O60701),-0.106,0.079,0.041,-0.161,0.061,-0.064,0.046,0.049,-0.106,0.165,0.018,0.062,-0.045,-0.377 (active),-0.043,-0.24,0.151,0.09,-0.034,0.202
USP14 (UniProt P54578),0.006,-0.023,0.082,-0.037,0.067,-0.078,-0.002,0.076,0.002,0.017,-0.03,0.012,-0.006,-0.026,-0.087,0.015,-0.001,-0.065,-0.067,0.029
USP7 (UniProt Q93009),0.008,-0.311,0.147,0.07,0.046,-0.157,-0.077,0.146,-0.039,-0.175,-0.018,0.097,-0.076,-0.113,-0.272,-0.011,0.101,0.153,-0.139,0.068
UPF3B (UniProt Q9BZI7),0,0.091,-0.63,0.542,-0.125,0.452,0.071,0.064,0.295,-0.222,0.108,0.055,-0.15,0.098,0.143,-0.085,-0.225,-0.24,0.106,-0.098
TRMT61A (UniProt Q96FX7),-0.017,-0.046,-0.201,0.168,-0.004,0.168,-0.016,0.106,0.011,-0.093,-0.051,0.047,0.036,0.046,0.011,-0.07,-0.11,-0.016,0.043,-0.125
U2AF2 (UniProt P26368),0.036,-0.101,0.057,-0.101,-0.029,0.036,0.008,0.063,-0.006,0.014,-0.019,-0.241 (active),-0.003,-1.66 (active),0.018,0.049,-0.011,-0.044,0.045,-0.051
USO1 isoform 2 (UniProt O60763),0.001,-0.031,0.05,-0.068,-0.023,-0.062,0.029,0.052,-0.019,0.012,-0.055,0.036,-0.039,-0.024,-0.052,0.032,-0.017,-0.003,-0.068,0.032
UBAP2L isoform 1 (UniProt Q14157),-0.034,0.077,0.009,-0.008,0.022,-0.007,-0.062,-0.056,0.034,-0.026,-0.006,-0.043,0.013,-0.134,0.058,-0.056,0.064,0.034,0.076,0.07
